According to PubChem BioAssay (NCATS):
Records with an inconclusive call do not appear. Calls of active or inactive are those of the source. The call rests on the fitted dose curve; in most records, active means well fitted curve in the direction sought with a large enough effect; inconclusive means small, poorly fitted or top-dose-only effect, or another doubt; inactive means no such curve, though single readings can be large; an effect the other way counts as inactive or inconclusive.

Columns and labels:
[1] = qHTS assay for measurement of the activity of small molecule inhibitors on Zika virus induced Caspase-3 activity in human iPSC derived neural progenitor cells (hNPCs) (AID 1224857); further: % of control where 0% means no effect; nearly all actives have a fitted effect of over 65% in size
Method in brief: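 Caspase-3/7 induction by a 6-hour ZIKV infection was quantified with a luminescent Caspase-Glo 3/7 reagent incubated 30 minutes at room temperature. Compounds were preincubated with hNPCs for 1 hour; inhibition was calculated against uninfected and infected control wells.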

[2] = qHTS assay for measurement of the activity of small molecule inhibitors on Zika virus induced Caspase-3 activity in human astrocytoma cells (AID 1224859);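 further: plate controls were ZIKV-infected untreated cells for no effect and uninfected cells for full effect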
Method in brief: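 In SNB-19 cells plated at 250 cells/well and grown 16-20 h, compounds were applied 1 h before ZIKV (2 FFU/cell). Six hours later caspase-3/7 luminescence was recorded.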

[3] = qHTS assay to identify small molecule inhibitors of chordoma cells - UCH-1 (AID 1259355); further: on the % scale 0 is the no-effect control and ±100 the full control effect; nearly all actives have a fitted effect of over 55% in size
Method in brief: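 800 cells/well, overnight attach; compounds pinned at 15 concs, then auranofin/camptothecin/doxorubicin/rubitecan/topotecan combo added; 48hr 37 C, 5% CO2; CellTiter-Glo, 30min RT, luminescence.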

[4] = qHTS assay to identify small molecule inhibitors of chordoma cells - UCH-2 (AID 1259356); further: series mostly up to about 46 µM; on the % scale 0 is the no-effect control and ±100 the full control effect
[5] = P-glycoprotein substrates identified in KB-8-5-11 adenocarcinoma cell line, qHTS therapeutic library screen (AID 1346987); further: nearly all actives have a fitted effect of over 65% in size
Method in brief: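 Human cervical adenocarcinoma KB-8-5-11 cells, selected in colchicine to over-express P-gp and assayed without it, were exposed for 72 h to titrated compounds. An ATP-based luminescent viability signal gave AC50.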

[6] = qHTS assay for cell viability of the p53RE-bla HCT-116 cell line (AID 743292); further: on the % scale 0 is the no-effect control and ±100 the full control effect; nearly all actives have a fitted effect of over 55% in size
Method in brief: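 Intracellular ATP of p53RE-bla HCT-116 cells measured by luciferase luminescence following 16 h compound incubation at 37 C; DMSO-only wells served as vehicle controls.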

O=C(O)Cc1sc(-c2ccccc2)nc1-c1ccc(Cl)cc1
inactive: outcome [1] | outcome [2] | Potency [3] | outcome [4] | Potency [5]

O=C(O)c1ccccc1-c1ccc(C(F)(F)F)cc1
inactive: outcome [1] | outcome [2] | Potency [3] | outcome [4] | Potency [5]

N[C@H](C(=O)O)c1ccc(O)cc1
inactive: outcome [1] | outcome [2] | Potency [3] | outcome [4] | Potency [5]

O=S(=O)(O)c1cc(I)c(O)c2ncccc12
inactive: outcome [1] | outcome [2] | Potency [3] | outcome [4] | Potency [5]

NC(CSCC(=O)O)C(=O)O (stereo unspecified)
inactive: outcome [1] | outcome [2] | Potency [3] | outcome [4] | Potency [5]

O=c1[nH]c(=O)c2[nH]c(=O)[nH]c2[nH]1
inactive: activity change, negative = inhibition [1] -8.73% [at 9.06 µM] | activity change, negative = inhibition [2] -0.8% [at 9.06 µM] | Potency [3] | outcome [4] | Potency [5]

CCCCCCCCCCCCCCCC(=O)NCCO
inactive: outcome [1] | outcome [2] | Potency [3] | outcome [4] | Potency [5]

O=c1cc(CO)occ1O
inactive: outcome [1] | outcome [2] | Potency [3] | outcome [4] | Potency [5]

Cn1cc[nH]c1=S
inactive: outcome [1] | outcome [2] | Potency [3] | outcome [4] | Potency [5]

CN1[C@@H]2CC[C@H]1CC(OC(=O)C(O)c1ccccc1)C2 (stereo partly specified)
inactive: outcome [1] | outcome [2] | Potency [3] | outcome [4] | Potency [5]

O=C(O)COc1nn(Cc2ccccc2)c2ccccc12
inactive: outcome [1] | outcome [2] | Potency [3] | outcome [4] | Potency [5]

CC(=O)Oc1c(C)c(C)c2c(c1C)CC[C@@](C)(CCC[C@H](C)CCC[C@H](C)CCCC(C)C)O2
inactive: outcome [1] | outcome [2] | Potency [3] | outcome [4] | Potency [5]

CC1=C(C/C=C(\C)CCC[C@H](C)CCC[C@H](C)CCCC(C)C)C(=O)c2ccccc2C1=O
inactive: outcome [1] | outcome [2] | Potency [3] | outcome [4] | Potency [5]

Oc1ccc(C(O)CNCCCCCCNCC(O)c2ccc(O)c(O)c2)cc1O (stereo unspecified)
inactive: outcome [1] | outcome [2] | Potency [3] | outcome [4] | Potency [5]

O=C(O)c1ccccn1
inactive: outcome [1] | outcome [2] | Potency [3] | outcome [4] | Potency [5]

CCC(=O)Nc1ccc(O)cc1
inactive: outcome [1] | outcome [2] | Potency [3] | outcome [4] | Potency [5]

Cn1c(=O)c2c(ncn2CC2OCCO2)n(C)c1=O
inactive: outcome [1] | outcome [2] | Potency [3] | outcome [4] | Potency [5]

CC1=C(CC(=O)O)c2cc(F)ccc2/C1=C\c1ccc(S(C)=O)cc1 (stereo unspecified)
inactive: outcome [1] | outcome [2] | Potency [3] | outcome [4] | Potency [5]

O=C1OC(OC(=O)c2cccnc2Nc2cccc(C(F)(F)F)c2)c2ccccc21 (stereo unspecified)
inactive: outcome [1] | outcome [2] | Potency [3] | outcome [4] | Potency [5]

NS(=O)(=O)c1cc2c(cc1Cl)NC(CSCc1ccccc1)=NS2(=O)=O
inactive: outcome [1] | outcome [2] | Potency [3] | outcome [4] | Potency [5]

CN1CCOC(c2ccccc2)c2ccccc2C1 (stereo unspecified)
inactive: outcome [1] | outcome [2] | Potency [3] | outcome [4] | Potency [5]

NCC(=O)CCC(=O)O
inactive: outcome [1] | outcome [2] | Potency [3] | outcome [4] | Potency [5]

CCC(=O)c1ccc(O)cc1
inactive: outcome [1] | outcome [2] | Potency [3] | outcome [4] | Potency [5]

N[C@@H](CSCCCO)C(=O)O
inactive: outcome [1] | outcome [2] | Potency [3] | outcome [4] | Potency [5]

Cc1cc(O)cc2c1O[C@](C)(CCC[C@H](C)CCC[C@H](C)CCCC(C)C)CC2
inactive: outcome [1] | outcome [2] | Potency [3] | outcome [4] | Potency [5]

CC(C)(O)c1ccccc1CC[C@@H](SCC1(CC(=O)O)CC1)c1cccc(/C=C/c2ccc3ccc(Cl)cc3n2)c1
inactive: outcome [1] | outcome [2] | Potency [3] | outcome [4] | Potency [5]

NC(=O)NNc1ccccc1
inactive: outcome [1] | outcome [2] | Potency [3] | outcome [4] | Potency [5]

CCCCc1ncc(/C=C(\Cc2cccs2)C(=O)O)n1Cc1ccc(C(=O)O)cc1
inactive: outcome [1] | outcome [2] | Potency [3] | outcome [4] | Potency [5]

CSc1ccc2c(c1)C(N1CCN(C)CC1)Cc1ccccc1S2 (stereo unspecified)
inactive: outcome [1] | outcome [2] | Potency [3] | outcome [4] | Potency [5]

CC[C@@]1(c2ccccc2)NC(=O)N(C)C1=O
inactive: outcome [1] | outcome [2] | Potency [3] | outcome [4] | Potency [5]

CCOC(=O)[C@H](CCc1ccccc1)N[C@@H](C)C(=O)N1C(=O)N(C)C[C@H]1C(=O)O
inactive: outcome [1] | outcome [2] | Potency [3] | outcome [4] | Potency [5]

O=C(O)c1ccccc1O
inactive: outcome [1] | outcome [2] | Potency [3] | outcome [4] | Potency [5]

CCCCOC(=O)c1ccc(O)cc1
inactive: Potency [6] | outcome [1] | outcome [2] | Potency [3] | outcome [4] | Potency [5]
